# Reference: the supplement of paper PMC6411743
# ± gives the standard deviation of the averaged measurements. The full data set covers some 6,500 targets. This sample favours those with the largest changes.
# What was measured:
# Test in all cases: NP40-soluble protein abundance relative to vehicle (solubility fold change) (ratio); higher = more soluble protein in presence of ATP
# [1] = target: T1, DDX50 (UniProt Q9BQ39)
# T1 sequence (whole entry): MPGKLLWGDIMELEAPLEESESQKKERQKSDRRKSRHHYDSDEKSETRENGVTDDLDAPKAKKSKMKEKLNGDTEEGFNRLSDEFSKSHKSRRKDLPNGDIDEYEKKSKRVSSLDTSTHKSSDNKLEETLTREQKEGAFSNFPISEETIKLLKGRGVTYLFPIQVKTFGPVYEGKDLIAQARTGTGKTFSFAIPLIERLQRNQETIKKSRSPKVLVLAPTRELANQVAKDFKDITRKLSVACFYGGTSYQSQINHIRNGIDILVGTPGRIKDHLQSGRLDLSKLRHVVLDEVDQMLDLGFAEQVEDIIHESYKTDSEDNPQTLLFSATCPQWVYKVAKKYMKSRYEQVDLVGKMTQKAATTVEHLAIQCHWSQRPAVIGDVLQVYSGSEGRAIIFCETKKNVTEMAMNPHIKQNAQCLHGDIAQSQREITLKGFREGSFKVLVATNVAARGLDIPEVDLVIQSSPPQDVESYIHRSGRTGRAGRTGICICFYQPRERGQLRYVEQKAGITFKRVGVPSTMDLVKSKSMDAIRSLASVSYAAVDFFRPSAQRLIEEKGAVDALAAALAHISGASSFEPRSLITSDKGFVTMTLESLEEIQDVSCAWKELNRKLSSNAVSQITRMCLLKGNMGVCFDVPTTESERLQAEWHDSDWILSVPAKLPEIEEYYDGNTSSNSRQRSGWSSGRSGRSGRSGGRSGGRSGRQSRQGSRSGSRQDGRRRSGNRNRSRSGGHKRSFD
# Method in brief: (§1)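 Across three independent experiments, values are fold changes against the detergent-processed vehicle for each replicate, based on vsn-normalised intensities. The samples were Jurkat crude lysate treated with eight concentrations (0.1 to 10 mM) for 10 min at room temperature and then 3 min at 37 °C. Lysate was solubilised with 0.8% NP40 and benzonase, ultracentrifuged, and the supernatant analysed by TMT-labelled LC-MS/MS.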
# [2] = target: T2, PINX1 (UniProt Q96BK5)
# T2 sequence (whole entry): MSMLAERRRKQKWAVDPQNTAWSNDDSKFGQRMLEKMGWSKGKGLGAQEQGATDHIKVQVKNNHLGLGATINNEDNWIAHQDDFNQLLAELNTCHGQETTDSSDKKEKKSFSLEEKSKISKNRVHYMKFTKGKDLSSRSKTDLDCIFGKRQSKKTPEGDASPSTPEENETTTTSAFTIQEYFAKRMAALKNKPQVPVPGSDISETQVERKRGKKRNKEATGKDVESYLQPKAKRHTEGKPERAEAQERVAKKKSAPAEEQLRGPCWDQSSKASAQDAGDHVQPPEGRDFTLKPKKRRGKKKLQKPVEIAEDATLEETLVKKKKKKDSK
# Method in brief: as §1
# [3] = target: T3, UniProt Q969F9|Q969F9-2|G5E9V4
# T3 sequence (whole entry): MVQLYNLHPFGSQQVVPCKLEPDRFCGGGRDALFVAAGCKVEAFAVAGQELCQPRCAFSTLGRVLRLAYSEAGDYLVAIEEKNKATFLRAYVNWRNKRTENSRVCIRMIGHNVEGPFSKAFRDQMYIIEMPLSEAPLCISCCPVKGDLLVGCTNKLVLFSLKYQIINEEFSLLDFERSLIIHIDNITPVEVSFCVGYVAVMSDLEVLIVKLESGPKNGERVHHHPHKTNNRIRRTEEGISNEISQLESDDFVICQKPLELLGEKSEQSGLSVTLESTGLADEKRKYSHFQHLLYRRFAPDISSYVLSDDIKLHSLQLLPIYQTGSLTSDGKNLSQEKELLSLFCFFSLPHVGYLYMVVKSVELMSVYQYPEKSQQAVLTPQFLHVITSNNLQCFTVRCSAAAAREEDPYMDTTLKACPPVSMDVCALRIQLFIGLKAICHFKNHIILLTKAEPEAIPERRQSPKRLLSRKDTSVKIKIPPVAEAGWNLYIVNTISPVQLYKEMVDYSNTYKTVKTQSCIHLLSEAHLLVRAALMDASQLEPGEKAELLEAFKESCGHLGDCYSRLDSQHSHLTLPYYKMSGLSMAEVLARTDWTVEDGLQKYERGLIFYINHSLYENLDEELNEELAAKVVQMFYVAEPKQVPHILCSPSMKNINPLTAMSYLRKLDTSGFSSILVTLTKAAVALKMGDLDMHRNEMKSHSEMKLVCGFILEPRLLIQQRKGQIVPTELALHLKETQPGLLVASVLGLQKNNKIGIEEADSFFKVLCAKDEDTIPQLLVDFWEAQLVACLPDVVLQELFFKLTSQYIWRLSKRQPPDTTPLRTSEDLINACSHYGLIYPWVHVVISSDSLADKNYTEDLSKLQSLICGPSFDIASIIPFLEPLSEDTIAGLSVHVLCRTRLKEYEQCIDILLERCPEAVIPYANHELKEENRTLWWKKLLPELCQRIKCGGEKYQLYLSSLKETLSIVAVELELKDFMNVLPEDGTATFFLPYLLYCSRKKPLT
# Method in brief: as §1
# [4] = target: T4, UniProt Q96G25|Q96G25-2
# T4 sequence (whole entry): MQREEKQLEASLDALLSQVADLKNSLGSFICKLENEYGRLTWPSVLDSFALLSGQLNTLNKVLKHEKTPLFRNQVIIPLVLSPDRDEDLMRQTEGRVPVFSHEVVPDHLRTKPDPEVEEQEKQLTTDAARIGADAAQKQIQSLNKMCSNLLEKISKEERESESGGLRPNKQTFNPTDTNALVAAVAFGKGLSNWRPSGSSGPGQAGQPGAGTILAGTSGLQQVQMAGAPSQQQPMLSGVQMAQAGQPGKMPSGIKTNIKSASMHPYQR
# Method in brief: as §1
# [5] = target: T5, UniProt Q9BUA3
# T5 sequence (whole entry): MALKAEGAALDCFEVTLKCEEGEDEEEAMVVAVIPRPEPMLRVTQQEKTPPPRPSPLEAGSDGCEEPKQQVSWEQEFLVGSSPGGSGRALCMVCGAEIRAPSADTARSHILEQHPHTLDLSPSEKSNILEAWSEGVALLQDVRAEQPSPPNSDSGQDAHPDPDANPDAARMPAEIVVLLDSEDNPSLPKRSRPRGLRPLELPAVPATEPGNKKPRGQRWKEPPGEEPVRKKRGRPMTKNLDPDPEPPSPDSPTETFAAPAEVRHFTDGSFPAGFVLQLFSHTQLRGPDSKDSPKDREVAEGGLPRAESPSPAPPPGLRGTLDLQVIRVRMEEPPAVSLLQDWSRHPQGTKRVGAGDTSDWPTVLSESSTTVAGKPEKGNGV
# Method in brief: as §1
# [6] = target: T6, UniProt Q9H993
# T6 sequence (whole entry): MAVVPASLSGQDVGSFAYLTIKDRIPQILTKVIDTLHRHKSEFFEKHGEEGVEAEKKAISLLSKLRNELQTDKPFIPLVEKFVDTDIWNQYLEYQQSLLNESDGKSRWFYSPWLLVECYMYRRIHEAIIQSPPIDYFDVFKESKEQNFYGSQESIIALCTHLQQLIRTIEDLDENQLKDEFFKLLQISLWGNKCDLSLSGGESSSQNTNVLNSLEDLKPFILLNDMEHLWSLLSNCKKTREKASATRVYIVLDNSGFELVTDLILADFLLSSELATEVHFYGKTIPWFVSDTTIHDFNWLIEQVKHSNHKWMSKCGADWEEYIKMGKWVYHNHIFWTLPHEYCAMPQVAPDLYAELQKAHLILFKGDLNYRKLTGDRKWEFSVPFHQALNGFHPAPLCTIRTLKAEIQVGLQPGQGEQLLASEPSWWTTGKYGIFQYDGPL
# Method in brief: as §1
# [7] = target: T7, VRK1 (UniProt Q99986)
# T7 sequence (whole entry): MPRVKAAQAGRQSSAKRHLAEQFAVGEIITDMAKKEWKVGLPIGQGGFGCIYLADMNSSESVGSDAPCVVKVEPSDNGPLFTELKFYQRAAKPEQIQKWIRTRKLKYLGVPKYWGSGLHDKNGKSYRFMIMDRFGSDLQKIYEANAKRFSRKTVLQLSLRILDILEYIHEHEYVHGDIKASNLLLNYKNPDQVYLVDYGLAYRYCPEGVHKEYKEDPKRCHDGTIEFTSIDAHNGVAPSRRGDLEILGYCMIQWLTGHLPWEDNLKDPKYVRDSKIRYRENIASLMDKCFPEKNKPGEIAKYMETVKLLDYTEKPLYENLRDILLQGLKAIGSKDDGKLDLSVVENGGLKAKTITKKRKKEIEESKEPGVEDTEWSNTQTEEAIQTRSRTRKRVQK
# Method in brief: as §1
compound,measurement,setting,value
Nc1ncnc2c1ncn2[C@@H]1O[C@H](COP(=O)(O)OP(=O)(O)OP(=O)(O)O)[C@@H](O)[C@H]1O [adenosine triphosphate],NP40-soluble protein abundance,[1]; concentration: 1mM,1.35 ± 0.086
same,NP40-soluble protein abundance,[1]; concentration: 2mM,1.67 ± 0.17
same,NP40-soluble protein abundance,[1]; concentration: 4mM,2.19 ± 0.26
same,NP40-soluble protein abundance,[1]; concentration: 6mM,2.88 ± 0.35
same,NP40-soluble protein abundance,[1]; concentration: 8mM,3.54 ± 0.54
same,NP40-soluble protein abundance,[1]; concentration: 10mM,4.32 ± 0.63
same,NP40-soluble protein abundance,[2]; concentration: 1mM,1.52 ± 0.023
same,NP40-soluble protein abundance,[2]; concentration: 2mM,1.64 ± 0.086
same,NP40-soluble protein abundance,[2]; concentration: 4mM,1.78 ± 0.11
same,NP40-soluble protein abundance,[2]; concentration: 6mM,1.95 ± 0.1
same,NP40-soluble protein abundance,[2]; concentration: 8mM,1.91 ± 0.13
same,NP40-soluble protein abundance,[2]; concentration: 10mM,2.03 ± 0.14
same,NP40-soluble protein abundance,[3]; concentration: 1mM,1.07 ± 0.16
same,NP40-soluble protein abundance,[3]; concentration: 2mM,1.11 ± 0.22
same,NP40-soluble protein abundance,[3]; concentration: 4mM,1.05 ± 0.26
same,NP40-soluble protein abundance,[3]; concentration: 6mM,1.05 ± 0.15
same,NP40-soluble protein abundance,[3]; concentration: 8mM,0.905 ± 0.044
same,NP40-soluble protein abundance,[3]; concentration: 10mM,0.962 ± 0.11
same,NP40-soluble protein abundance,[4]; concentration: 1mM,1 ± 0.11
same,NP40-soluble protein abundance,[4]; concentration: 2mM,0.976 ± 0.074
same,NP40-soluble protein abundance,[4]; concentration: 4mM,1.06 ± 0.035
same,NP40-soluble protein abundance,[4]; concentration: 6mM,1.07 ± 0.11
same,NP40-soluble protein abundance,[4]; concentration: 8mM,0.993 ± 0.039
same,NP40-soluble protein abundance,[4]; concentration: 10mM,0.965 ± 0.1
same,NP40-soluble protein abundance,[5]; concentration: 1mM,1.02 ± 0.11
same,NP40-soluble protein abundance,[5]; concentration: 2mM,1.03 ± 0.09
same,NP40-soluble protein abundance,[5]; concentration: 4mM,1.03 ± 0.082
same,NP40-soluble protein abundance,[5]; concentration: 6mM,1.04 ± 0.12
same,NP40-soluble protein abundance,[5]; concentration: 8mM,0.992 ± 0.08
same,NP40-soluble protein abundance,[5]; concentration: 10mM,1 ± 0.019
same,NP40-soluble protein abundance,[6]; concentration: 1mM,1.08 ± 0.068
same,NP40-soluble protein abundance,[6]; concentration: 2mM,1.05 ± 0.06
same,NP40-soluble protein abundance,[6]; concentration: 4mM,1.02 ± 0.039
same,NP40-soluble protein abundance,[6]; concentration: 6mM,0.991 ± 0.072
same,NP40-soluble protein abundance,[6]; concentration: 8mM,1.04 ± 0.047
same,NP40-soluble protein abundance,[6]; concentration: 10mM,1.01 ± 0.053
same,NP40-soluble protein abundance,[7]; concentration: 1mM,1.39 ± 0.026
same,NP40-soluble protein abundance,[7]; concentration: 2mM,1.43 ± 0.021
same,NP40-soluble protein abundance,[7]; concentration: 4mM,1.44 ± 0.039
same,NP40-soluble protein abundance,[7]; concentration: 6mM,1.51 ± 0.057
same,NP40-soluble protein abundance,[7]; concentration: 8mM,1.52 ± 0.031
same,NP40-soluble protein abundance,[7]; concentration: 10mM,1.48 ± 0.063
